Compound activity as filed in PubChem.
D2 PAM-1: positively modulates the human D2 dopamine receptor allosterically; AID 485347; potentiation, % at 10 µM; P14416; HEK293 T-REx D2, calcium flux, EC20 dopamine potentiation; 340,000 tested, 0.34% active;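 active = potentiation over 3 SD above the plate norm, cut at about 30% in these data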
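Potentiation of an EC20 dopamine calcium response is measured in a force-coupled, tetracycline-inducible Hek293 Trex D2 line. Compound-only kinetic reads over 180 s flag agonists before dopamine addition.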
D2 ag-1: D2 dopamine receptor (human) agonism; HEK293 T-REx D2 cells, calcium flux agonist mode; 340,000 tested, 0.53% active; P14416; activation, % at 2 µM;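 active = activation over 3 SD above normal in the single-dose calcium agonist read, cut at about 30% in these data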
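HEK293 Trex D2 cells, tetracycline-induced, o/n 30 C 5% CO2; no-wash Ca dye, RT 30–90 min; 10-cycle baseline, 23 nl cpd added, kinetic Ca read 180 s; agonist hits = positive Ca response.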
D2 antagonist: D2 dopamine receptor (human) antagonism | P14416 | HEK293 TREx D2 cells, calcium flux, dopamine EC80 | inhibition, % at 10 µM | 340,000 tested, 2% active; in the data active = inhibition above about 30%; inactive = below that, where a call was filed
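Antagonism is scored as inhibition of an EC80 dopamine-evoked calcium signal in a force-coupled, tetracycline-inducible HEK293 T-REx D2 line, with compound present 180 s before agonist.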
D2 PAM-2: human D2 receptor positive allosteric modulation. P14416. DiscoveRx D2 beta-arrestin cells, luminescence, 90 min; 100% = 57 uM dopamine signal. potentiation, % (concentration not given with the values). 360,000 tested, 0.23% active. AID 624464; in the data active = potentiation above about 50%; inconclusive = mostly about 30% to 49%
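D2 cells co-treated with compound plus 50 nM dopamine (EC20) for 90 min at 37 deg C to detect potentiation. Beta-arrestin recruitment was read as enzyme-fragment luminescence after 1 h at ambient temperature. Full response was set by 57 uM dopamine.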
D2 ag-2: human D2 receptor agonism in beta-arrestin assay | P14416 | DiscoveRx PathHunter D2 beta-arrestin, luminescence, 90 min; 100% = 57 uM dopamine signal | activation, % (test concentration not listed) | 360,000 tested, 0.084% active | AID 624465; in the data active = activation above about 40%; inconclusive = between about 15% and that limit
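DiscoveRx PathHunter D2 beta-arrestin cells (2,100/well) attached overnight, then compound-stimulated 90 min at 37 C in HBSS/10 mM HEPES/0.1% Tween-20 buffer; beta-galactosidase complementation read by luminescence after 1 h at ambient temperature. Dopamine 57 uM final (EC100) as control.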
D3 ag: confirmation of human D3 dopamine receptor agonists, beta-arrestin; DiscoveRx D3 beta-arrestin cells, luminescence, 90 min; Potency, µM (top dose mostly 76.9 µM), actives largely listed as activators; 2,300 tested, 4% active; shares compounds with D2 ag-1; AID 720506; note: nearly all actives have a fitted effect of over 70% in size
Target sequence (P35462 whole entry, looked up): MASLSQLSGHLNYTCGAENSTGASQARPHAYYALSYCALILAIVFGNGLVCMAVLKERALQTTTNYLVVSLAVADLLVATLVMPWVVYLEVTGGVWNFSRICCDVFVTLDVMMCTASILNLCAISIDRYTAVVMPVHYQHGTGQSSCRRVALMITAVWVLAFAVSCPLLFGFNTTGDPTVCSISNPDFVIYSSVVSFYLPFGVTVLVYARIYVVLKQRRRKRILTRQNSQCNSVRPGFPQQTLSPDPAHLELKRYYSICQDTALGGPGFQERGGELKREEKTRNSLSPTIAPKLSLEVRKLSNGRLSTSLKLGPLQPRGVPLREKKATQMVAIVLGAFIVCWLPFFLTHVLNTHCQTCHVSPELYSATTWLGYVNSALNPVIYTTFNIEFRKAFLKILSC
D2 ag-3: counter-screen for D3 agonists: human D2 dopamine receptor agonism | shares compounds with D2 ag-1 | DiscoveRx PathHunter D2 beta-arrestin, luminescence, 90 min; response scale: percent relative to full dopamine signal | Potency, µM (doses to about 76.9 µM), hits mostly activators | 2,300 tested, 5.9% active | AID 720507; note: nearly all actives have a fitted effect of over 70% in size
Hits are given with their value; . = inactive; ? = inconclusive; / = no result shown; ! = not confirmed by another sample. The list is not random: actives were taken first. Their share in the collection is about 2.4%. Unless noted, calls come from the whole dose curve; as a rule, active = well fitted activation curve with a large enough effect; inconclusive = small, poorly fitted or top-dose-only effect; inactive = flat fitted curve, though single readings scatter.

SMILES	D2 PAM-1	D2 ag-1	D2 antagonist	D2 PAM-2	D2 ag-2	D3 ag	D2 ag-3
CC(C)(C)c1ccc2c(c1)N(CC(=O)O)C(=O)CO2	.	.	.	.	.	/	/
CCOc1c(Cl)cc(CNc2ccc3[nH]c(=O)[nH]c3c2)cc1OC	.	.	/	/	/	/	/
CSc1nsc(SCC(=O)Nc2ccc(C(C)=O)cc2)n1	.	.	.	.	.	/	/
O=C(Nc1ccccc1)/C(=C/c1ccc(O)cc1)NC(=O)c1ccco1	.	.	.	.	.	/	/
O=C(NCCCN1CCCC1)Nc1ccc(F)cc1	.	.	.	.	.	/	/
CCCCn1nc(C(=O)NCc2ccccc2CN2CCCC2)c2ccccc2c1=O	.	.	.	.	.	/	/
CN(C)C(CNC(=S)Nc1ccc(F)cc1)c1cccnc1 (stereo not drawn)	.	.	.	.	.	/	/
Cc1cccc(C)c1OC(=O)C(c1ccccc1)c1ccccc1	.	.	.	.	.	/	/
Nc1nc(CN2CCN(c3ccccc3)CC2)nc(N2CCCc3ccccc32)n1	/	/	/	54	?	35µM	?
CCOc1ccc2nc(N3CCN(C(=O)CS(=O)(=O)c4ccc(F)cc4)CC3)sc2c1	.	/	/	/	/	/	/
COc1ccc(CCNC(=O)CCn2c(=O)[nH]c3cc(OC)c(OC)cc3c2=O)cc1OC	.	.	.	.	.	/	/
Cc1ccc(OCc2nc(-c3ccc(C(=O)NCCc4ccc(Cl)cc4)cc3)oc2C)cc1	.	.	/	/	/	/	/
O=C(NCCN1CCN(c2ccccc2)CC1)Nc1ccccc1Br	.	59	76	.	.	.	.
COc1ccc(CCN2CC(C(=O)NCCN3CCOC3=O)CCC2=O)cc1 (stereo not drawn)	.	.	.	.	.	/	/
Cc1cc(Br)ccc1NC(=O)CN(C)C(=O)c1ccc(-n2cncn2)c([N+](=O)[O-])c1	.	.	.	.	.	.	.
COc1ccc(OCc2ccc(-c3nc(C#N)c(N4CCC(C)CC4)o3)o2)cc1	.	.	/	/	/	/	/
CCOC(=O)Nc1ccc2c(CN3CCC(C(=O)OC)CC3)cc(=O)oc2c1	.	.	.	.	.	/	/
Cc1cc(C)nc(N2CCC(C(=O)NCc3cccs3)CC2)n1	.	31	.	.	.	.	.
Cc1ccc(-n2ncc3c(NCCc4ccccc4)ncnc32)cc1	.	.	/	/	/	/	/
CC(C)C[C@@H](CO)N1CCN(CCCc2ccccc2)CCC1=O	.	.	34.7	.	.	.	.
CC(C)C(=O)N1CCC1(C)C(=O)Nc1cc(-c2ccccc2)nn1C (stereo not drawn)	/	/	/	.	.	/	/
Cc1ccc2c(c1)N(CC(=O)N1CCCC1)C(=O)CO2	.	.	.	.	.	/	/
Cc1ccc(S(=O)(=O)N2CCC(=O)c3ccccc32)cc1	/	/	/	.	.	/	/
CCOc1ccc(NC(C)=O)cc1N	.	.	.	.	.	.	.
O=C(CNc1cccc([N+](=O)[O-])c1)NCCCc1ccccc1	.	.	.	.	.	/	/
SMILES	D2 PAM-1	D2 ag-1	D2 antagonist	D2 PAM-2	D2 ag-2	D3 ag	D2 ag-3
COC(=O)CC1=C(C(=O)OC)[C@@H](c2ccccc2[N+](=O)[O-])C(C#N)=C(N)O1	.	.	.	.	.	/	/
C/C(O)=c1/ccc2cccc3nc(C)nc1c23	.	.	.	.	.	?	.
Cn1c(Cc2ccccc2)nnc1SCC(=O)N1CCOCC1	.	.	.	.	.	/	/
CCc1ccccc1NC(=O)CC(c1ccc(F)cc1)N1Cc2ccccc2C1=O (stereo not drawn)	.	.	/	/	/	/	/
O=C(COC(=O)C1CCN(S(=O)(=O)c2ccccc2)CC1)NCCc1ccccc1	.	.	.	.	.	.	.
Cc1ccc(CN2CCCNC2=O)cc1	/	/	/	.	.	/	/
O=C(Cc1c(F)cccc1Cl)OCN1C(=O)c2ccccc2C1=O	.	.	.	.	.	/	/
CCOC(=O)c1cc(S(=O)(=O)N2CCN(Cc3ccccc3)CC2)cn1C	.	.	.	.	.	/	/
CCOc1ccc(N/C(N)=N/c2nc(C)cc(C)n2)cc1	/	/	/	.	.	.	?
COc1ccc(F)cc1CN1CCN(c2cc(C)nc3c4c(C)cc(C)nc4nn23)CC1	.	.	.	/	/	/	/
O=[N+]([O-])c1ccc(/C=C/C2=NN(c3ccccc3)C(c3ccco3)C2)cc1 (stereo not drawn)	.	51.0	.	.	.	.	.
N#CCC(=O)NCCCc1ccccc1	.	41	.	.	.	.	.
O=C(N1CCN(c2ccccc2)CC1)C(F)(F)C(F)(F)F	.	.	.	.	.	.	.
O=C(CCN1CCN(CCO)CC1)Nc1ccccc1	.	.	.	.	.	/	/
CN(CCOc1ccc(Cl)cc1)Cc1cccc(S(=O)(=O)N(C)C)c1	.	70.1	48.3	.	.	7.08µM	?
N#Cc1ccccc1OCC(=O)OCCCOC(=O)COc1ccccc1C#N	.	62	.	.	.	.	.
CCCC(=O)N1CCc2cc(OC)c(OC)cc2C1COc1ccccc1OC (stereo not drawn)	.	.	/	.	.	/	/
CCN(CC)S(=O)(=O)c1cccc(S(=O)(=O)N2CCCCC2)c1	.	36.4	.	.	.	.	.
NS(=O)(=O)c1cccc(NC(=O)CSc2nnc(NC3CC3)s2)c1	/	/	/	.	.	/	/
CC(=O)CSc1nnc(-c2ccc(S(=O)(=O)N3CCOCC3)cc2)n1C	/	/	/	.	.	.	.
CCN1CCC(N2CCN(c3ccc(F)cc3)CC2)CC1	.	.	.	.	.	/	/
CCOP(=O)(OCC)c1nc(-c2ccc(Br)cc2)oc1N1CCCCC1	/	/	/	.	.	/	/
CCOc1ccccc1C1C(C(=O)Nc2ccccc2)=C(C)Nc2nc(SCC(=O)c3ccc(C)cc3)nn21 (stereo not drawn)	.	.	/	/	/	/	/
Cn1nc(C(F)(F)F)c(-c2ccc(F)cc2)c1NC(=O)c1ccco1	.	.	.	.	.	.	.
Cc1c(C(=O)NCc2cccc(Cl)c2)sc2nc3n(c(=O)c12)CCC3	.	.	/	/	/	/	/
Cc1nnc(SC(C)C(=O)Nc2ccc(Cl)cc2Cl)[nH]c1=O (stereo not drawn)	/	/	/	.	.	/	/
O=S(=O)(NCCc1csc(-c2cccnc2)n1)c1cc(F)ccc1F	.	.	39.4	.	.	.	.
O=C(Cn1c(=O)n(Cc2nc(-c3ccccc3)no2)c(=O)c2cc3c(cc21)OCO3)Nc1cccc(C(F)(F)F)c1	.	.	/	/	/	/	/
